Experimental data from PubChem BioAssay (NCI).
This is part of a sample that, as a whole, favours compounds with a hit. Of some 83,000 tested, about 20% had one in any assay.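 Plates (96-well) were seeded with cells, treated with compound at one concentration, and incubated for 48 hours before percent growth was determined.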 Unmarked numbers belong to inactive results. The source made the active and inactive calls. Rule for the calls: active = growth percent below 10; inactive = the rest.

What was measured:
Test in all cases: NCI-60 one-dose screen, 48 h (100 = growth as untreated, 0 = no growth, -100 = all killed)
Settings in all cases: 10 µM unless noted
NCI-H23 lung = system: NCI-H23 lung
NCI-H226 lung = system: NCI-H226 lung
NCI-H322M lung = system: NCI-H322M lung
HOP-62 NSCLC = system: HOP-62 NSCLC
NCI-H460 lung = system: NCI-H460 lung
HOP-92 NSCLC = system: HOP-92 NSCLC
NCI-H522 lung = system: NCI-H522 lung
A549/ATCC NSCLC = system: A549/ATCC NSCLC
786-0 renal = system: 786-0 renal
COLO 205 colon = system: COLO 205 colon

SMILES | growth (NCI-H23 lung) | growth (NCI-H226 lung) | growth (NCI-H322M lung) | growth (HOP-62 NSCLC) | growth (NCI-H460 lung) | growth (HOP-92 NSCLC) | growth (NCI-H522 lung) | growth (A549/ATCC NSCLC) | growth (786-0 renal) | growth (COLO 205 colon)
CCOC(=O)/C(=C\c1ccc2ccccc2c1)P(=O)(OCC)OCC | 41.1% | 55.7% | 70% | 40.6% | 20% | 40.7% | -31.7% (active) | 55.8% | 11.6% | 42.2%
[Cl-].[Rh+3].c1ccc(-c2ccnc3c2ccc2c(-c4ccccc4)ccnc23)cc1.c1ccc(-c2ccnc3c2ccc2c(-c4ccccc4)ccnc23)cc1.c1ccc(-c2ccnc3c2ccc2c(-c4ccccc4)ccnc23)cc1 | 86.6% | 107% | 105% | 92% | 92.4% | 80.9% | 42.1% | -0.367% (active) | 84.8% | 64.6%
C[n+]1ccccc1C[n+]1ccccc1 | 106% | 108% | 128% | 100% | 115% | 101% | 111% | 107% | 108% | 114%
O=C(c1ccccc1)N(CCCl)C(=O)N(CCCl)C(=O)c1ccccc1 | 93.7% | 93.7% | 90.2% | 91.5% | 108% | 62.3% | 85.7% | 95.7% | 103% | 99.9%
CC(C)N=C(N)/N=C(\N)Nc1ccc2ccc3ccccc3c2c1 | -88.1% (active) | -67.6% (active) | -89.9% (active) | -84.5% (active) | -58.1% (active) | -68.6% (active) | -84.8% (active) | -65.2% (active) | -70.1% (active) | -92% (active)
CCc1cccc(CC)c1N1C(=O)C=CC1=O | 108% | 117% | 95.3% | 83.7% | 96.1% | 56.5% | 91.6% | 71.9% | 82.5% | 75.8%
S=C1SCN(Cc2cccs2)CN1Cc1cccs1 | 107% | 104% | 99.4% | 122% | 101% | 79.9% | 46.7% | 96.8% | 102% | 108%
CCCCC(CCc1ccc([N+](=O)[O-])cc1)(C(C)=O)C(=O)OCC (stereo not given) | 95.7% | 89.7% | 108% | 102% | 105% | 91.5% | 104% | 100% | 98.2% | 111%
OC(Cc1cc(CC(O)(C(F)(F)F)C(F)(F)F)nc(CC(O)(C(F)(F)F)C(F)(F)F)c1)(C(F)(F)F)C(F)(F)F | -5.07% (active) | 11.6% | 13.3% | -37.3% (active) | 0.458% (active) | -27.9% (active) | -18.6% (active) | 3.09% (active) | 1.13% (active) | -92.6% (active)
CN=C(N)N/N=C(\c1ccccc1)c1ccc(Br)cc1 | 21% | 15.6% | 0.506% (active) | 8.02% (active) | 6.18% (active) | 32.2% | -29.9% (active) | 9.47% (active) | 13.4% | -55.6% (active)
CC(O)C(O)C(O)C(O)C(O)C(=O)NNc1ccccc1 (stereo not given) | 96.1% | 94.3% | 76.1% | 72.4% | 100% | 95.2% | 66.8% | 90.9% | 103% | 94.2%
CCC[CH2][Sn]1([CH2]CCC)[O]C2C(CO)OC(n3ccc(N)nc3=O)C2[O]1 (stereo not given) | -42.1% (active) | -93.9% (active) | 33.3% | 22.7% | 12.1% | -56.3% (active) | -78.9% (active) | 68.1% | -89.9% (active) | -79.4% (active)
COC(=O)c1ccc(=O)c2nc3/c(=C/O)c(O)cc(=O)c3[nH]c12 | 15.1% | 34.9% | 29.1% | -9.51% (active) | 19.9% | -1.12% (active) | 6.78% (active) | 27.7% | 11.8% | 51%
O=C(/C=C/c1ccccc1)c1ccccc1O | 82.3% | 91.6% | 90.2% | 103% | 93.2% | 74.4% | 69.6% | 83.9% | 79.7% | 105%
Cc1cc(N/N=C/c2ccccn2)nc2ccccc12 | 14% | -1.94% (active) | 7.17% (active) | 0.2% (active) | 3.05% (active) | -2.87% (active) | -25.6% (active) | 1.82% (active) | 8.98% (active) | 20.5%
CN(C)CCSC1=Nc2ccc(Cl)cc2C(c2ccccc2Cl)N(C)C1 (stereo not given) | 90% | 52.4% | 58.7% | 55.9% | 78.7% | 51.4% | 71.8% | 78% | 65.2% | 70.4%
Cc1ccccc1N=C(N)Nc1ccccc1C (tested in a mixture with another compound) | 94.8% | 97.1% | 99.4% | 84.7% | 76.1% | 76.5% | 4.48% (active) | 74.4% | 73.9% | 85.5%
COC1CC(C)C(OC)c2cc(O)cc(c2O)NC(=O)/C(C)=C/C=C\C(C)C(OC(N)=O)/C(C)=C\C(C)C1OC (stereo not given) | 39.4% | 47.8% | 54.1% | 37.9% | 9.42% (active) | 11.4% | -67.4% (active) | 13.3% | 31.3% | -0.179% (active)
CCCCCCCCc1cc(Cl)c(O)c(Cl)c1 | 103% | 104% | 121% | 105% | 109% | 99.5% | 97.6% | 98.5% | 108% | 108%
c1ccc(-c2cccc(-c3ccccn3)n2)nc1 | 21.3% | 4.69% (active) | 26.9% | 7.3% (active) | 3.53% (active) | 42.4% | 18.3% | 9.52% (active) | 16.2% | 4.26% (active)
O=[N+]([O-])C=C(c1ccccc1)c1ccccc1 | 81.9% | 88.6% | 88% | 73.7% | 88.4% | 63.9% | 72.7% | 79.5% | 89.2% | 114%
O=C1C=CC(=O)N1c1ccc(O)cc1 | 103% | 101% | 105% | 104% | 104% | 101% | 104% | 103% | 98.3% | -37% (active)
O/N=C1\c2ccccc2-c2ccc(F)cc21 | 99.4% | 82.5% | 92.5% | 95.9% | 98.9% | 94.7% | 100% | 100% | 104% | 73.7%
CN(Cc1ccccc1)c1ccc(SC#N)cc1 | 89.8% | 111% | 94.7% | 108% | 86.6% | 59.7% | 45.5% | 92% | 79.4% | 66.4%
CCCCC(C=O)(C=C=C(C)C)CC (stereo not given) | 112% | 103% | 101% | 120% | 105% | 86.4% | 95.5% | 94.3% | 99.1% | 110%
Cn1ccc(=Nc2ccc(NC(=O)c3ccc(N=c4ccn(C)c5ccc([N+](=O)[O-])cc45)cc3)cc2)cc1 | 73.8% | 70% | 104% | 52.6% | 98.5% | 70.9% | 52.7% | 65.5% | 78.8% | 56.6%
O=C(c1ccccc1)C(Br)[N+](=O)[O-] (stereo not given) | 99.8% | 101% | 101% | 73.6% | 101% | 103% | 64.4% | 69.6% | 106% | 86.8%
N=C(N)Sc1cccc[n+]1[O-] | 55.6% | 78.7% | 68.9% | 79% | 21.8% | 104% | 37% | 54.5% | 76.7% | 39.8%
